Data reported in paper PMC4336329 (PLoS ONE, 2015).
About 14,000 (4.5%) of roughly 310,000 compounds showed an effect of 50% or more. Effects have a minus sign here. This is one part of a sample in which strong results are shown more often than they occur.

What follows are molecules tested against human ether-à-go-go-related gene (hERG) potassium channel (human, UniProt Q12809) (assay: primary screen, population patch clamp on CHO cells stably expressing hERG; higher = less effect of the substance).
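Note: peak tail current of the secondary pulse compared with the same well before compound.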

human ether-à-go-go-related gene (hERG) potassium channel, sequence (Q12809 whole entry, looked up): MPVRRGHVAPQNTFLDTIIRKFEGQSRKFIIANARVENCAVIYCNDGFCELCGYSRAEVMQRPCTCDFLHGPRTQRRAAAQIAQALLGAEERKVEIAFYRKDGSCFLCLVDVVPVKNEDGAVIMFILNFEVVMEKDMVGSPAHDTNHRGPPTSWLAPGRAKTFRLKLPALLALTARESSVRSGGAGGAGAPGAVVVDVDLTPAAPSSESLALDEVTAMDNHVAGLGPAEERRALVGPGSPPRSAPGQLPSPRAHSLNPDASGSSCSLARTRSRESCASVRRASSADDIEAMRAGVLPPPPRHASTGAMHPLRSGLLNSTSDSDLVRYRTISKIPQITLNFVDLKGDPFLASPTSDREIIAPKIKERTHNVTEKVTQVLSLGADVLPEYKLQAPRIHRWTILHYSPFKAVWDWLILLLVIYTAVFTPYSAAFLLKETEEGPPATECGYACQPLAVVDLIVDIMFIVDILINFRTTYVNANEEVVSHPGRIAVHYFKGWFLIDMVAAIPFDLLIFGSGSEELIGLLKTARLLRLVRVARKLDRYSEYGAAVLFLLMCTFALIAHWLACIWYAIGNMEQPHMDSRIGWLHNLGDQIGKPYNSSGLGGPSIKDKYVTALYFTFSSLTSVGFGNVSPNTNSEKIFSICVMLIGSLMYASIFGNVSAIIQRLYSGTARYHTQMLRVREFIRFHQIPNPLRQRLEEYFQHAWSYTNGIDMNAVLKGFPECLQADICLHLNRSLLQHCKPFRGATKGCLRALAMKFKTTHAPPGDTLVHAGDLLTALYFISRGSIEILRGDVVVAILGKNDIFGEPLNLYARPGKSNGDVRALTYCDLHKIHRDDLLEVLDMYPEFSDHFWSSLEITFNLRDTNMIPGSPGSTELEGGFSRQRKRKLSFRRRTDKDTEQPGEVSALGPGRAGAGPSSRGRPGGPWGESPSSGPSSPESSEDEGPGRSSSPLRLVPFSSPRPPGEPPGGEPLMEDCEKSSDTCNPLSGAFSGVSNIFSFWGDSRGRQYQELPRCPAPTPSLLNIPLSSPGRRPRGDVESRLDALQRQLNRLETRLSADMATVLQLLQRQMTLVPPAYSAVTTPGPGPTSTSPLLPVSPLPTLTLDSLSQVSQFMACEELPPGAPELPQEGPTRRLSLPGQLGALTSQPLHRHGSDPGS

Compared with `Cc1ccc(OCCN2CCN(C(=O)CCC(=O)Nc3nnc(C)s3)CC2)cc1`, `CCOc1ccc2nc(NC(=O)CSc3nnc(-c4ccncc4)n3CC3CCCO3)sc2c1` (stereo not shown) is higher in “hERG current change (%, negative = inhibition) at 10uM” value: -7.69% for the first, 3.71% for the second.

Compared with `Nc1nc(SC2c3cccc4cccc(c34)C2NS(=O)(=O)c2ccccc2)n[nH]1` (stereo not shown), `NC(=O)c1nc(C(=O)N2CCN(c3ccccc3)CC2)c2ccccc2n1` is lower in “hERG current change (%, negative = inhibition) at 10uM” value: 5.88% for the first, 2.14% for the second.

Compared with `Cc1nc2ccc(C(=O)O)cc2c2c1CC(C)S2` (stereo not shown), `COc1cccc(Nc2ccc(C(=O)O)cc2N)c1` is higher in “hERG current change (%, negative = inhibition) at 10uM” value: -16% for the first, 11.3% for the second.

Compared with `CCCCN1CC(=O)N2[C@H]3c4ccccc4OC[C@@H]3[C@H](c3ccccc3)[C@]2(C)C1=O`, `O=C1CSc2ccccc2N1Cc1ccccc1F` is lower in “hERG current change (%, negative = inhibition) at 10uM” value: -19.9% for the first, -55.8% for the second.

First: CN(C(=O)COC(=O)C1c2ccccc2Oc2ccccc21)C1CCS(=O)(=O)C1 (stereo not shown)
Second: CCOC(=O)c1c(C)[nH]c(C)c1C(=O)COC(=O)C1CCCN1S(=O)(=O)c1ccccc1F (stereo not shown)
The “hERG current change (%, negative = inhibition) at 10uM” value of the first is higher: 4.56% for the first, -2.63% for the second.

Going from `CC(C)C(CC(=O)N1CCCCC1)C1CCOC(C)(C)C1` (stereo not shown) to `CC1(C)CC(N2CCCC2)=CC(=[N+]2CCCCC2)C1.[I-]`, the “hERG current change (%, negative = inhibition) at 10uM” value rises from -2.24% to 3.58%.

Compared with `Cc1cnc(C(=O)N2CCCC(C(=O)c3ccc(C(F)(F)F)cc3)C2)cn1` (stereo not shown), `Cc1cccc(CN2CCCC(C(=O)c3ccc(C(F)(F)F)cc3)C2)n1` (stereo not shown) is lower in “hERG current change (%, negative = inhibition) at 10uM” value: -17.7% for the first, -68.2% for the second.

Compared with `CC(C)(C)c1ccc(C(=O)C2CCCN(Cc3ccon3)C2)cc1` (stereo not shown), `CC(C)(C)c1ccc(C(=O)Oc2ccc3c(c2)OCC3=O)cc1` is higher in “hERG current change (%, negative = inhibition) at 10uM” value: -1.45% for the first, 2.55% for the second.

Compared with `CC1Sc2ccc(S(=O)(=O)N3CCN(c4cccc(Cl)c4)CC3)cc2NC1=O` (stereo not shown), `Cc1ccc(S(=O)(=O)N2CCOCC2)cc1C(=O)Nc1cccc(S(=O)(=O)N2CCCC2)c1` is lower in “hERG current change (%, negative = inhibition) at 10uM” value: 9.32% for the first, -38.3% for the second.

Compared with `CCOc1ccc(NC(=S)NC(=O)c2cncc(Br)c2)cc1`, `O=C(COc1ccc(Br)cc1CO)Nc1ccc(F)cc1` is lower in “hERG current change (%, negative = inhibition) at 10uM” value: 10.1% for the first, -32.8% for the second.

Compared with `CCN(CC(=O)Nc1c(F)cccc1F)C(=O)c1n[nH]c2ccccc12`, `CCN(CC(=O)Nc1cc(Cl)ccc1C)C(=O)COc1cccc2c1OC(C)(C)C2` is lower in “hERG current change (%, negative = inhibition) at 10uM” value: 10.4% for the first, -4.2% for the second.

Going from `Cc1ccccc1NC(=O)CSc1n[nH]c(-c2ccco2)n1` to `Cc1ccccc1NC(=O)CSc1nnc(-c2ccco2)n1N`, the “hERG current change (%, negative = inhibition) at 10uM” value falls from 10.1% to 4.14%.

Compared with `Cc1ccccc1NC(=O)CSc1nnc(-c2ccco2)c(-c2ccco2)n1`, `Cc1cccc(NC(=O)CSc2nnc(-c3ccco3)c(-c3ccco3)n2)c1C` is lower in “hERG current change (%, negative = inhibition) at 10uM” value: -53.9% for the first, -66.4% for the second.

Compared with `Cc1cccc(C)c1NC(=O)CSc1nc(-c2ccco2)cc(C(F)(F)F)n1`, `Cc1cccc(C)c1NC(=O)CSc1nnc(-c2ccco2)n1N` is lower in “hERG current change (%, negative = inhibition) at 10uM” value: 4.77% for the first, -4.1% for the second.

Going from `Cc1cccc(NC(=O)CSc2nnc(-c3ccco3)o2)c1C` to `Cc1cccc(NC(=O)CSc2nnc(CNC(=O)c3ccco3)n2C)c1C`, the “hERG current change (%, negative = inhibition) at 10uM” value falls from -4.42% to -17.3%.

Compared with `Cc1cccc(C)c1NC(=O)CSc1nnc(-c2ccco2)c(-c2ccco2)n1`, `COc1ccc(CN2C(=O)c3cccnc3C2=O)cc1S(=O)(=O)N(C)Cc1ccco1` is higher in “hERG current change (%, negative = inhibition) at 10uM” value: -67.1% for the first, -13.3% for the second.

Compared with `CCOc1ccc(C(=O)COC(=O)CN2C(=O)NC3(CCCCC3C)C2=O)cc1` (stereo not shown), `CN(C)S(=O)(=O)c1ccc(NC(=O)CN2C(=O)NC3(CCCC3)C2=O)cc1` is higher in “hERG current change (%, negative = inhibition) at 10uM” value: -42.7% for the first, 8.41% for the second.

Compared with `CCOC(=O)C1CCN(C(=O)c2ccc(NC(=O)C3CCCO3)cc2)CC1` (stereo not shown), `CC(=O)Nc1ccc(NC(=O)c2cc(S(=O)(=O)N3CCCCC3)ccc2C)cc1` is higher in “hERG current change (%, negative = inhibition) at 10uM” value: -9.35% for the first, 5.45% for the second.

Compared with `Cc1[nH]n2c(=O)cc(C(C)C)nc2c1-c1ccccc1`, `CCOc1cc(CNCC(C)C)c(Cl)cc1OCC(=O)Nc1ccccc1` is lower in “hERG current change (%, negative = inhibition) at 10uM” value: -12.1% for the first, -15.2% for the second.

First: Clc1ccc(CSc2ccc(-c3ccccn3)nn2)cc1
Second: O=C(C1=C(O)C(=O)N(c2ncccn2)C1c1ccc(Cl)cc1)c1ccco1 (stereo not shown)
The “hERG current change (%, negative = inhibition) at 10uM” value of the first is lower: -2.04% for the first, 7.37% for the second.

Compared with `Cc1ccc(S(C)(=O)=O)cc1C(=O)Nc1cccc(S(=O)(=O)N2CCCCCC2)c1`, `CSc1ncccc1C(=O)Nc1cccc(S(=O)(=O)N2CCCCC2)c1` is higher in “hERG current change (%, negative = inhibition) at 10uM” value: -65.2% for the first, -64.3% for the second.

Compared with `CCOc1ncccc1C(=O)Nc1cccc(S(=O)(=O)N2CCCCC2)c1`, `CSc1ncccc1C(=O)Nc1ccc(S(=O)(=O)N2CCCC2)cc1` is lower in “hERG current change (%, negative = inhibition) at 10uM” value: -7.03% for the first, -16.6% for the second.

First: COc1ccc(OC2C(=O)N(Cc3ccc4c(c3)OCO4)C2c2sccc2C)cc1 (stereo not shown)
Second: COc1ccc(CNS(=O)(=O)c2ccc(S(=O)(=O)NC3CC3)cc2)cc1
The “hERG current change (%, negative = inhibition) at 10uM” value of the first is lower: -5.31% for the first, 17.9% for the second.

Compared with `O=CNCC(=O)NC1CCCCCC1`, `O=C(COc1ccc(Br)cc1Br)NC1CCCC1` is lower in “hERG current change (%, negative = inhibition) at 10uM” value: 20.5% for the first, 12.9% for the second.

First: CN(Cc1ccco1)S(=O)(=O)c1ccc(CN2C(=O)c3cccnc3C2=O)s1
Second: O=C1c2cccnc2C(=O)N1Cc1ccc(S(=O)(=O)NCc2ccco2)s1
The “hERG current change (%, negative = inhibition) at 10uM” value of the first is lower: -63.4% for the first, 16.2% for the second.

First: O=C(CCl)N=c1sccn1Cc1ccccc1Cl
Second: O=C(O)CN1C(=O)CSc2ccccc21
The “hERG current change (%, negative = inhibition) at 10uM” value of the first is higher: -5.61% for the first, -30.6% for the second.

Compared with `COc1cc(/C=C(\C#N)C(=O)NCc2cccs2)ccc1O`, `O=C(/C=C/c1ccccc1)NC(=S)NNC(=O)Cc1cccs1` is higher in “hERG current change (%, negative = inhibition) at 10uM” value: -0.725% for the first, 22.5% for the second.

Compared with `COc1ccccc1NC(=O)COc1ccc(Br)cc1CNC1CCCC1`, `Cl.O=C(COc1ccc(Br)cc1CNC1CCCC1)Nc1ccccc1` is lower in “hERG current change (%, negative = inhibition) at 10uM” value: -53.2% for the first, -73.1% for the second.

First: O=C(COc1ccc(Br)cc1CNC1CCCCC1)NCCc1ccccc1
Second: CCOc1cc(CNC2CCCC2)c(Cl)cc1OCC(=O)Nc1ccccc1
The “hERG current change (%, negative = inhibition) at 10uM” value of the first is lower: -77% for the first, -67.8% for the second.

Compared with `COc1cc(CNC2CCCC2)cc(Br)c1OCC(=O)Nc1ccccc1C`, `COc1ccccc1NC(=O)COc1ccc(Br)cc1CO` is lower in “hERG current change (%, negative = inhibition) at 10uM” value: -1.01% for the first, -4.58% for the second.

Compared with `O=C(COc1ccc(Br)cc1CO)Nc1ccccc1`, `CCCNCc1cc(OCC)c(OCC(=O)Nc2ccccc2)cc1Br` is lower in “hERG current change (%, negative = inhibition) at 10uM” value: -10.4% for the first, -24.7% for the second.

Compared with `COc1ccc(Br)cc1CN(C)CC(=O)NCCc1ccccc1.O=C(O)C(=O)O`, `Brc1ccc(OCc2ccccc2)c(CNCC2CCCO2)c1.Cl` (stereo not shown) is lower in “hERG current change (%, negative = inhibition) at 10uM” value: -14.7% for the first, -50% for the second.

Going from `COC(=O)c1cc(C(=O)CC(C)C)c[nH]1` to `COC(=O)c1cccc(NC(=O)c2ccco2)c1`, the “hERG current change (%, negative = inhibition) at 10uM” value falls from 16.7% to 4.02%.

Going from `COc1ccc(NC(=O)CCS(=O)(=O)c2cc3c(cc2Cl)NC(=O)CO3)cc1OC` to `COc1cc(-c2noc(C)c2C(=O)NCCc2c[nH]c3ccccc23)cc(OC)c1OC`, the “hERG current change (%, negative = inhibition) at 10uM” value falls from 9.57% to 0.397%.

Going from `O=C(NCCc1ccccn1)C1CCCN(S(=O)(=O)Cc2ccccc2)C1` (stereo not shown) to `COCCn1cnc2c1c(=O)n(CC(=O)OCC(=O)NCCCc1ccccc1)c(=O)n2Cc1ccccc1`, the “hERG current change (%, negative = inhibition) at 10uM” value falls from 9.26% to -57.9%.

First: CCOc1ccccc1CNCC1CCCO1.Cl (stereo not shown)
Second: Cl.Fc1ccccc1COc1ccc(Br)cc1CNCC1CCCO1 (stereo not shown)
The “hERG current change (%, negative = inhibition) at 10uM” value of the first is higher: 11.5% for the first, -68.3% for the second.

First: COc1ccc(Br)cc1CNCC1CCCO1 (stereo not shown)
Second: Brc1cccc(CNCC2CCCO2)c1 (stereo not shown)
The “hERG current change (%, negative = inhibition) at 10uM” value of the first is higher: 5.7% for the first, 4.72% for the second.

First: Cl.Fc1ccc(COc2ccc(Br)cc2CNCC2CCCO2)cc1 (stereo not shown)
Second: O=C1CSc2ccccc2N1Cc1ccc(F)cc1
The “hERG current change (%, negative = inhibition) at 10uM” value of the first is lower: -63.5% for the first, -38.4% for the second.

Going from `Fc1ccc(NC(=S)NCCc2ccc(Cl)cc2)cc1` to `Cc1cccc(NC(=O)NCCN2CCCCC2)c1`, the “hERG current change (%, negative = inhibition) at 10uM” value falls from 1.47% to -25%.

First: COCCn1cnc2c1c(=O)n(CC(=O)NN)c(=O)n2Cc1ccccc1
Second: COCCn1cnc2c1c(=O)n(CC(=O)OCC(=O)NCC(F)(F)F)c(=O)n2Cc1ccccc1
The “hERG current change (%, negative = inhibition) at 10uM” value of the first is higher: 8.95% for the first, 4.6% for the second.

Compared with `CC1(C)CC(N2CCN(C(c3ccccc3)c3ccccc3)CC2)=CC(=[N+]2CCCCC2)C1.[I-]`, `CC1(C)CC(N2CCN(Cc3ccccc3)CC2)=CC(=[N+]2CCCCC2)C1.[I-]` is higher in “hERG current change (%, negative = inhibition) at 10uM” value: -72.1% for the first, 7.04% for the second.

Going from `CC1(C)CC(N2CCCC2)=CC(=[N+]2CCCC2)C1.[I-]` to `CC1(C)CC(N2CCCC2)=CC(=[N+]2CCCCCC2)C1.[I-]`, the “hERG current change (%, negative = inhibition) at 10uM” value rises from -12.1% to -8.68%.

First: CN(Cc1ccccc1)C1=CC(=[N+]2CCCCC2)CC(C)(C)C1.[I-]
Second: CN(Cc1ccccc1)C1=CC(=[N+]2CCCC2)CC(C)(C)C1.[I-]
The “hERG current change (%, negative = inhibition) at 10uM” value of the first is higher: -54.3% for the first, -55.4% for the second.

First: CC1(C)CC(NNCCC#N)=CC(=[N+]2CCCC2)C1.[I-]
Second: CCN(CC)C1=CC(=[N+]2CCCC2)CC(C)(C)C1.[I-]
The “hERG current change (%, negative = inhibition) at 10uM” value of the first is higher: 5.87% for the first, -4.08% for the second.

Going from `CC1(C)CC(N2CCCCC2)=CC(=[N+]2CCCCC2)C1.[I-]` to `CC1(C)CC(N2CCN(c3ccccc3)CC2)=CC(=[N+]2CCCC2)C1.[I-]`, the “hERG current change (%, negative = inhibition) at 10uM” value falls from 8.09% to -15.3%.

`CCCN(CCC)C1=CC(=[N+]2CCCC2)CC(C)(C)C1.[I-]` was tested, and the “hERG current change (%, negative = inhibition) at 10uM” value was -72.4%.
